Shiga inhibitor: blocks Shiga toxin action in Vero cells; inhibition, % at 38.7 µM; actives 9.2% (n = 290,000); AID 2315; Vero cells, Shiga toxin protein synthesis inhibition reporter; in the data active = inhibition mostly above about 28%, no sharp cut-off; inactive = mostly below about 43%; also: 0% is about no effect
Pf growth 48h: P. falciparum growth inhibition at 48 hours (one generation); P. falciparum luciferase growth in erythrocytes, 48 h; Potency, µM (titrated, usually from 28.7 µM), for the others: at the highest dose activity change, negative = inhibition, most hits filed as inhibitors; actives 5.9% (n = 310,000); also: potency is read from the fitted curve at half-maximal effect; % is scaled to controls: 0 for no effect and ±100 for the full control effect
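Firefly luciferase activity from engineered P. falciparum reports growth; inhibitors lower the luminescent signal. Cultures contained 2% hematocrit erythrocytes at 0.1% final parasitemia.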
AMA1-RON2 inh: disrupts binding of P. falciparum AMA1 to RON2; AlphaScreen AMA1-biotinylated RON2 peptide binding; Potency, µM (top dose mostly 58.2 µM), without a hit: at the highest dose activity change, negative = inhibition, most hits filed as inhibitors; actives 0.2% (n = 360,000); AID 720542;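 also: potency is read from the fitted curve at half-maximal effect; 0% = vehicle wells and -100% = peptide control; nearly all actives have a fitted effect of over 45% in size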
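AMA1 (3D7) with his tag at 25 nM final met compounds first, then biotinylated RON2 peptide at 25 nM; detection used donor plus acceptor beads, 10 µg/mL apiece, read by AlphaScreen after 30 min at room temperature.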
Pf growth 96h: inhibits malaria parasite growth, 96 h; P. falciparum luciferase reporter growth, 96 h; Potency, µM (doses to about 28.7 µM), inactives show at the highest dose activity change, negative = inhibition, hits mostly inhibitors; actives 6.9% (n = 320,000); also: potency is read from the fitted curve at half-maximal effect; % is scaled to controls: 0 for no effect and ±100 for the full control effect
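Two parasite generations (96 h, 37 C, 5% CO2) of compound exposure in infected erythrocytes (0.05% parasitemia, 2% hematocrit). Luciferase-reporter P. falciparum; decreased luminescence indicates inhibited growth, aimed at apicoplast-acting delayed death.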
SARS PLpro yeast: SARS-CoV PLP inhibition in yeast. S. cerevisiae expressing SARS-CoV PLpro, growth rescue. Potency, µM (top dose mostly 32.9 µM), for inactives: top-dose activity, positive = growth rescue, usual class: activators. actives 0.19% (n = 330,000). AID 485353; calls by dose curve; also: potency is read from the fitted curve at half-maximal effect; 0% is about no effect; nearly all actives have a fitted effect of over 55% in size
Cycloheximide cs: counter-screen hit for Shiga toxin inhibitors, cycloheximide | cell reporter, cycloheximide protein synthesis inhibition counterscreen | max response, % | actives 12% (n = 300,000) | AID 2314; in the data active = max response mostly above about 13%, no sharp cut-off; inactive = mostly below about 14%; also: read at 38.3 µM for the half of the compounds with a filed dose; 0% is about no effect
Active calls of the source: *; [ ] = dose if it differs, or a comment. Only some compounds are listed: those with a hit (about 19% of all), similar ones and a draw of the others. Unless noted, calls follow the shape of the dose curve; as a rule, active = well fitted curve in the direction sought with a large enough effect; inconclusive = small, poorly fitted or top-dose-only effect, or another doubt; inactive = no such curve, though single readings can be large; an effect the other way counts as inactive or inconclusive.

How did CCOC(=O)C1=C[C@@H](C(=O)OCC)[C@@H]2C3=C(C(=O)C2(C)C)[C@H](c2ccccc2)[C@@H]2C(=O)N(c4ccccc4)C(=O)[C@@H]2[C@@H]3C1 do in these assays?
Shiga inhibitor: -5; Cycloheximide cs: -2

Results for CN1C2CCC1C(COC(=O)c1ccccc1)C(O)C2 (stereo not drawn) ?
Shiga inhibitor: 5; Pf growth 48h: inconclusive; AMA1-RON2 inh: -10%; Pf growth 96h: 1%; SARS PLpro yeast: -1%; Cycloheximide cs: -3

Results for Cn1cc(Br)c(C(=O)Nc2sc3c(c2C(N)=O)CCC3)n1 ?
Shiga inhibitor: 52*; Pf growth 48h: 31%; AMA1-RON2 inh: 9%; SARS PLpro yeast: 2%; Cycloheximide cs: 30*

What do the screens show for `Clc1ccc2c(NNc3ccccc3Cl)ccnc2c1`?
Shiga inhibitor: -22; Pf growth 48h: inconclusive; AMA1-RON2 inh: inconclusive; Pf growth 96h: inconclusive; SARS PLpro yeast: 4%; Cycloheximide cs: -3

Results for COc1ccc2[nH]c(C)c(CCNCc3cn(C)c4ccccc34)c2c1 ?
Pf growth 48h: 8.3µM*; AMA1-RON2 inh: inconclusive; Pf growth 96h: 5.2µM*; SARS PLpro yeast: 5%

What do the screens show for `Cc1ccc(NC(=O)Nc2nnc(-c3ccccc3)o2)cc1`?
Shiga inhibitor: 77*; Pf growth 48h: 56%; AMA1-RON2 inh: -2%; Pf growth 96h: 48%; SARS PLpro yeast: 1%; Cycloheximide cs: 51*

Results for CCn1c(CNC(=O)c2ccc(F)cc2)cc2ccccc21 ?
Shiga inhibitor: 28; Pf growth 48h: 15%; AMA1-RON2 inh: -4%; Pf growth 96h: inconclusive; SARS PLpro yeast: -4%; Cycloheximide cs: 30*

Results for Cc1nn(Cc2ccccc2Cl)c(Cl)c1C(=O)OCC(=O)NCc1ccco1 ?
Shiga inhibitor: 10; Pf growth 48h: 9%; AMA1-RON2 inh: 34%; SARS PLpro yeast: 1%; Cycloheximide cs: 11*

How did Cc1cc(N/N=C2\CC(C)CC(C)(C)C2)nc2ccccc12 (stereo not drawn) do in these assays?
Shiga inhibitor: 27*; Pf growth 48h: inconclusive; AMA1-RON2 inh: 57%; Pf growth 96h: inconclusive; SARS PLpro yeast: -1%; Cycloheximide cs: 35*

What do the screens show for `CC(Oc1ccccc1F)C(=O)Nc1ccc2ccccc2c1` (stereo not drawn)?
Shiga inhibitor: 80*; Pf growth 48h: 74%; AMA1-RON2 inh: 17%; Pf growth 96h: 67%; SARS PLpro yeast: inconclusive; Cycloheximide cs: 45*

Results for C/C(CC(=O)Nc1ccc(Cl)c(Cl)c1)=N\NC(N)=S ?
Shiga inhibitor: 19; Pf growth 48h: 13µM*; AMA1-RON2 inh: 36%; Pf growth 96h: 6%; SARS PLpro yeast: 12%; Cycloheximide cs: -3

What do the screens show for `C=CCc1ccc(OCc2ccc(C(=O)Nc3ccc(NC(C)=O)cc3)o2)c(OC)c1`?
Shiga inhibitor: 136*; Pf growth 48h: -11%[0.00184 µM]; AMA1-RON2 inh: -6%; Pf growth 96h: inconclusive; SARS PLpro yeast: -4%; Cycloheximide cs: 47*

What do the screens show for `COC(=O)c1nn2c(C(F)(F)F)cc(-c3ccc(Br)o3)nc2c1Br`?
Shiga inhibitor: 24; Pf growth 48h: 16%; AMA1-RON2 inh: inconclusive; SARS PLpro yeast: 0%; Cycloheximide cs: -4

How did O=C(NCCc1ccccc1)C1CCN(S(=O)(=O)c2cccnc2)CC1 do in these assays?
Shiga inhibitor: 13; AMA1-RON2 inh: 0%; Pf growth 96h: 7.4µM*; SARS PLpro yeast: -4%; Cycloheximide cs: 5

Results for N/C(=N\OC(=O)CCC1CCCCC1)c1cccc([N+](=O)[O-])c1 ?
Shiga inhibitor: 4; Pf growth 48h: 36%; AMA1-RON2 inh: -16%; Pf growth 96h: 0%; SARS PLpro yeast: -11%; Cycloheximide cs: 3

How did CCCC1C2CN(C(C)C)CC=C2C(C#N)=C(N)C1(C#N)C#N (stereo not drawn) do in these assays?
Shiga inhibitor: 10; Pf growth 48h: -25%; AMA1-RON2 inh: 6%; Pf growth 96h: -11%; SARS PLpro yeast: 9%; Cycloheximide cs: -4

How did COC(=O)c1ccc(NC(=O)C(=O)N2CCN(C(=S)Nc3ccccc3OC)CC2)cc1 do in these assays?
Shiga inhibitor: 1; Pf growth 48h: 19%; AMA1-RON2 inh: 4%[11.6 µM]; Pf growth 96h: inconclusive; SARS PLpro yeast: -1%; Cycloheximide cs: -5

Results for CCS(=O)(=O)Nc1cccc(C(=C2CCCCC2)c2cnc[nH]2)c1 ?
Pf growth 48h: 12µM*; AMA1-RON2 inh: -3%; Pf growth 96h: inconclusive

What do the screens show for `CCCc1c(C(=O)N/N=C/c2ccncc2)nnn1-c1nonc1N`?
Shiga inhibitor: -5; Pf growth 48h: -3%; AMA1-RON2 inh: 6%; Pf growth 96h: -28%; SARS PLpro yeast: 3%; Cycloheximide cs: 8

Results for Cc1cc(C)c(NC(=O)CNC(=O)COC(=O)CN2C(=O)NC3(CCCC3)C2=O)c(C)c1 ?
Pf growth 48h: -2%; AMA1-RON2 inh: inconclusive; Pf growth 96h: 62%; SARS PLpro yeast: 4%

How did CCN1C(=NCc2cccc(Cl)c2)N[C@@H](c2cccc(F)c2)C(C(=O)OC)=C1C do in these assays?
Shiga inhibitor: -3; Pf growth 48h: inconclusive; AMA1-RON2 inh: -3%; Pf growth 96h: inconclusive; SARS PLpro yeast: 1%; Cycloheximide cs: -4

Results for O=C(NC1CCCCC1)c1cc(F)cc2c1OCOC2 ?
Shiga inhibitor: 14; Pf growth 48h: 3%; AMA1-RON2 inh: 0%; Pf growth 96h: 4%; SARS PLpro yeast: -1%; Cycloheximide cs: -3

What do the screens show for `CCc1ccc(-n2c(SCC(=O)Nc3ccc(C(=O)O)cc3)nnc2-c2ccncc2)cc1`?
Shiga inhibitor: -8; Pf growth 48h: 13%; AMA1-RON2 inh: 5%; Pf growth 96h: -4%; SARS PLpro yeast: 1%; Cycloheximide cs: -1

What do the screens show for `COc1ccc(/C=N/NC(=O)c2ccn[nH]2)cc1Cn1cc([N+](=O)[O-])cn1`?
Shiga inhibitor: 59*; Pf growth 48h: 19%; AMA1-RON2 inh: 19%; Pf growth 96h: 16%; SARS PLpro yeast: 1%; Cycloheximide cs: 23*

How did COc1cccc(C(C)(O)c2nc(/C=C/c3ccccc3)cs2)c1 (stereo not drawn) do in these assays?
AMA1-RON2 inh: 13%

Results for O=C(c1cc(=O)[nH]c2ccccc12)N1CCN(c2ccccc2)CC1 ?
Shiga inhibitor: -7; Pf growth 48h: 26%; AMA1-RON2 inh: -12%; Pf growth 96h: -9%; SARS PLpro yeast: 0%; Cycloheximide cs: -2

What do the screens show for `CCOc1ccc(Nc2ccnc3cc(Cl)ccc23)cc1`?
Shiga inhibitor: 20; Pf growth 48h: -17%; AMA1-RON2 inh: 4%; Pf growth 96h: 5%; SARS PLpro yeast: 3%; Cycloheximide cs: -3

How did C[C@@H]1C[C@H]2[C@@H]3CCC4=CC(=O)C=C[C@]4(C)[C@@]3(Cl)[C@@H](O)C[C@]2(C)[C@@]1(OC(=O)c1ccco1)C(=O)CCl do in these assays?
Pf growth 48h: 1.9µM*; AMA1-RON2 inh: 4%; Pf growth 96h: 2.1µM*

Screening data (PubChem BioAssay)
